{"source": "the supplement of paper PMC7057948", "about": "“A genome-wide approach for identification and characterisation of metabolite-inducible systems” (Nature Communications, 2020);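 on relative induction of RFP reporter vs primary effector (background-corrected): RFP excited at 585 nm with emission read at 620 nm, culture medium blanks subtracted from fluorescence and absorbance prior to normalisation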", "conditions_in_all_cases": "inducer concentration 5 mM; 6 h; Cupriavidus necator H16; minimal medium + 0.4% gluconate", "key": {"[1]": {"tested_on": "AcoR/P_H16_RS19445 acetoin biosensor (pEH052)", "test": "relative induction of RFP reporter vs primary effector; higher = stronger activation", "description": "(§1)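 Orthogonality screen of 21 primary inducers against 21 transcription factor/inducible promoter–mRFP biosensors in C. necator H16 in minimal medium, robotic 96-well format, 5 mM inducer, 30 °C. OD-normalised RFP fluorescence was read 6 h later and expressed as relative induction (%) = 100 × (FL compound − FL uninduced)/(FL primary inducer − FL uninduced); mean of n=4. Cognate pairs (100% by definition) omitted.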"}, "[2]": {"tested_on": "AraC/P_araBAD L-arabinose biosensor (pEH176)", "test": "relative induction of RFP reporter vs primary effector; higher = stronger activation", "description": "as §1"}, "[3]": {"tested_on": "BadR/P_H16_RS27200 cyclohexanecarboxylate biosensor (pEH159)", "test": "relative induction of RFP reporter vs primary effector; higher = stronger activation", "description": "as §1"}, "[4]": {"tested_on": "BenM/P_H16_RS09790 benzoate biosensor (pEH148)", "test": "relative induction of RFP reporter vs primary effector; higher = stronger activation", "description": "as §1"}, "[5]": {"tested_on": "FdsR/P_H16_RS03165 formate biosensor (pEH134)", "test": "relative induction of RFP reporter vs primary effector; higher = stronger activation", "description": "as §1"}, "[6]": {"tested_on": "GabR/P_H16_RS23655 GABA biosensor (pEH256)", "test": "relative induction of RFP reporter vs primary effector; higher = stronger activation", "description": "as §1"}, "[7]": {"tested_on": "HpdA/P_H16_RS24175 L-tyrosine biosensor (pEH158)", "test": "relative induction of RFP reporter vs primary effector; higher = stronger activation", "description": "as §1"}, "[8]": {"tested_on": "NahR/P_H16_RS08125 salicylate biosensor (pEH042)", "test": "relative induction of RFP reporter vs primary effector; higher = stronger activation", "description": "as §1"}, "[9]": {"tested_on": "OapR/P_H16_RS01330 beta-alanine biosensor (pEH147)", "test": "relative induction of RFP reporter vs primary effector; higher = stronger activation", "description": "as §1"}, "[10]": {"tested_on": "PcaQ/P_H16_RS30145 3,4-dihydroxybenzoate biosensor (pEH161)", "test": "relative induction of RFP reporter vs primary effector; higher = stronger activation", "description": "as §1"}, "[11]": {"tested_on": "PhgR/P_H16_RS05530 phenylglyoxylate biosensor (pEH155)", "test": "relative induction of RFP reporter vs primary effector; higher = stronger activation", "description": "as §1"}, "[12]": {"tested_on": "SauR/P_H16_RS13695 sulfonatoacetate biosensor (pEH157)", "test": "relative induction of RFP reporter vs primary effector; higher = stronger activation", "description": "as §1"}, "[13]": {"tested_on": "TtdR/P_H16_RS10665 tartrate biosensor (pEH083)", "test": "relative induction of RFP reporter vs primary effector; higher = stronger activation", "description": "as §1"}, "[14]": {"tested_on": "XdhR/P_H16_RS05055 xanthine biosensor (pEH154)", "test": "relative induction of RFP reporter vs primary effector; higher = stronger activation", "description": "as §1"}, "[15]": {"tested_on": "heterologous L-rhamnose-inducible system", "test": "relative induction of RFP reporter vs primary effector; higher = stronger activation", "description": "as §1"}, "[16]": {"tested_on": "heterologous acrylate-inducible system", "test": "relative induction of RFP reporter vs primary effector; higher = stronger activation", "description": "as §1"}, "[17]": {"tested_on": "heterologous cumate-inducible system", "test": "relative induction of RFP reporter vs primary effector; higher = stronger activation", "description": "as §1"}, "[18]": {"tested_on": "heterologous itaconate-inducible system", "test": "relative induction of RFP reporter vs primary effector; higher = stronger activation", "description": "as §1"}, "[19]": {"tested_on": "AcoR/P_H16_RS19445 acetoin biosensor (pEH052)", "test": "relative induction of RFP reporter vs primary effector (background-corrected); higher = stronger activation of the biosensor", "description": "(§2)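 C. necator H16 strains, each carrying one of 21 transcription factor/inducible promoter–mRFP biosensor plasmids, were grown in minimal medium in 96-well plates (robotic platform). Each was exposed to 46 structurally or metabolically related compounds at 5 mM at 30 °C. OD-normalised RFP fluorescence was read 6 h later and expressed as relative induction (%) = 100 × (FL compound − FL uninduced)/(FL primary inducer − FL uninduced); mean of n=4.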"}, "[20]": {"tested_on": "AraC/P_araBAD L-arabinose biosensor (pEH176)", "test": "relative induction of RFP reporter vs primary effector (background-corrected); higher = stronger activation of the biosensor", "description": "as §2"}, "[21]": {"tested_on": "BenM/P_H16_RS09790 benzoate biosensor (pEH148)", "test": "relative induction of RFP reporter vs primary effector (background-corrected); higher = stronger activation of the biosensor", "description": "as §2"}, "[22]": {"tested_on": "FdsR/P_H16_RS03165 formate biosensor (pEH134)", "test": "relative induction of RFP reporter vs primary effector (background-corrected); higher = stronger activation of the biosensor", "description": "as §2"}, "[23]": {"tested_on": "GabR/P_H16_RS23655 GABA biosensor (pEH256)", "test": "relative induction of RFP reporter vs primary effector (background-corrected); higher = stronger activation of the biosensor", "description": "as §2"}, "[24]": {"tested_on": "HpdR/P_H16_RS18295 3-hydroxypropanoate biosensor (pEH010)", "test": "relative induction of RFP reporter vs primary effector (background-corrected); higher = stronger activation of the biosensor", "description": "as §2"}, "[25]": {"tested_on": "KynR/P_H16_RS14030 L-kynurenine biosensor (pEH136)", "test": "relative induction of RFP reporter vs primary effector (background-corrected); higher = stronger activation of the biosensor", "description": "as §2"}, "[26]": {"tested_on": "NahR/P_H16_RS08125 salicylate biosensor (pEH042)", "test": "relative induction of RFP reporter vs primary effector (background-corrected); higher = stronger activation of the biosensor", "description": "as §2"}, "[27]": {"tested_on": "OapR/P_H16_RS01330 beta-alanine biosensor (pEH147)", "test": "relative induction of RFP reporter vs primary effector (background-corrected); higher = stronger activation of the biosensor", "description": "as §2"}, "[28]": {"tested_on": "PcaQ/P_H16_RS30145 3,4-dihydroxybenzoate biosensor (pEH161)", "test": "relative induction of RFP reporter vs primary effector (background-corrected); higher = stronger activation of the biosensor", "description": "as §2"}, "[29]": {"tested_on": "PhgR/P_H16_RS05530 phenylglyoxylate biosensor (pEH155)", "test": "relative induction of RFP reporter vs primary effector (background-corrected); higher = stronger activation of the biosensor", "description": "as §2"}, "[30]": {"tested_on": "PhhR/P_H16_RS18365 L-phenylalanine biosensor (pEH137)", "test": "relative induction of RFP reporter vs primary effector (background-corrected); higher = stronger activation of the biosensor", "description": "as §2"}, "[31]": {"tested_on": "SauR/P_H16_RS13695 sulfonatoacetate biosensor (pEH157)", "test": "relative induction of RFP reporter vs primary effector (background-corrected); higher = stronger activation of the biosensor", "description": "as §2"}, "[32]": {"tested_on": "TtdR/P_H16_RS10665 tartrate biosensor (pEH083)", "test": "relative induction of RFP reporter vs primary effector (background-corrected); higher = stronger activation of the biosensor", "description": "as §2"}, "[33]": {"tested_on": "XdhR/P_H16_RS05055 xanthine biosensor (pEH154)", "test": "relative induction of RFP reporter vs primary effector (background-corrected); higher = stronger activation of the biosensor", "description": "as §2"}, "[34]": {"tested_on": "heterologous inducible system pEH002 (rhamnose/acrylate/cumate/itaconate set)", "test": "relative induction of RFP reporter vs primary effector (background-corrected); higher = stronger activation of the biosensor", "description": "as §2"}, "[35]": {"tested_on": "heterologous inducible system pEH020 (rhamnose/acrylate/cumate/itaconate set)", "test": "relative induction of RFP reporter vs primary effector (background-corrected); higher = stronger activation of the biosensor", "description": "as §2"}, "[36]": {"tested_on": "heterologous inducible system pEH040 (rhamnose/acrylate/cumate/itaconate set)", "test": "relative induction of RFP reporter vs primary effector (background-corrected); higher = stronger activation of the biosensor", "description": "as §2"}, "[37]": {"tested_on": "heterologous inducible system pEH086 (rhamnose/acrylate/cumate/itaconate set)", "test": "relative induction of RFP reporter vs primary effector (background-corrected); higher = stronger activation of the biosensor", "description": "as §2"}}}
{"smiles": "Nc1ccccc1C(=O)C[C@H](N)C(=O)O", "note": "[L-kynurenine]", "values": [{"measurement": "relative induction of RFP reporter", "setting": "[1]", "result": -1.84, "unit": "%"}, {"measurement": "relative induction of RFP reporter", "setting": "[2]", "result": -0.00708, "unit": "%"}, {"measurement": "relative induction of RFP reporter", "setting": "[3]", "result": -0.604, "unit": "%"}, {"measurement": "relative induction of RFP reporter", "setting": "[4]", "result": -0.0309, "unit": "%"}, {"measurement": "relative induction of RFP reporter", "setting": "[5]", "result": -4.32, "unit": "%"}, {"measurement": "relative induction of RFP reporter", "setting": "[6]", "result": -1.24, "unit": "%"}, {"measurement": "relative induction of RFP reporter", "setting": "[7]", "result": 0.183, "unit": "%"}, {"measurement": "relative induction of RFP reporter", "setting": "[8]", "result": 0.00391, "unit": "%"}, {"measurement": "relative induction of RFP reporter", "setting": "[9]", "result": 0.521, "unit": "%"}, {"measurement": "relative induction of RFP reporter", "setting": "[10]", "result": -0.136, "unit": "%"}, {"measurement": "relative induction of RFP reporter", "setting": "[11]", "result": -0.296, "unit": "%"}, {"measurement": "relative induction of RFP reporter", "setting": "[12]", "result": 0.00419, "unit": "%"}, {"measurement": "relative induction of RFP reporter", "setting": "[13]", "result": -0.312, "unit": "%"}, {"measurement": "relative induction of RFP reporter", "setting": "[14]", "result": -0.483, "unit": "%"}, {"measurement": "relative induction of RFP reporter", "setting": "[15]", "result": -0.00942, "unit": "%"}, {"measurement": "relative induction of RFP reporter", "setting": "[16]", "result": -1.79, "unit": "%"}, {"measurement": "relative induction of RFP reporter", "setting": "[17]", "result": -0.886, "unit": "%"}, {"measurement": "relative induction of RFP reporter", "setting": "[18]", "result": -0.412, "unit": "%"}]}
{"smiles": "O=C(O)c1ccccc1", "values": [{"measurement": "relative induction of RFP reporter", "setting": "[10]", "result": 0.00574, "unit": "%"}]}
{"smiles": "O=c1cc[nH]c(=O)[nH]1", "note": "[uracil]", "values": [{"measurement": "relative induction of RFP reporter", "setting": "[19]", "result": -0.264, "unit": "%"}, {"measurement": "relative induction of RFP reporter", "setting": "[20]", "result": -0.0292, "unit": "%"}, {"measurement": "relative induction of RFP reporter", "setting": "[21]", "result": -0.0102, "unit": "%"}, {"measurement": "relative induction of RFP reporter", "setting": "[22]", "result": 2.09, "unit": "%"}, {"measurement": "relative induction of RFP reporter", "setting": "[23]", "result": 0.468, "unit": "%"}, {"measurement": "relative induction of RFP reporter", "setting": "[24]", "result": 0.292, "unit": "%"}, {"measurement": "relative induction of RFP reporter", "setting": "[25]", "result": 1.02, "unit": "%"}, {"measurement": "relative induction of RFP reporter", "setting": "[26]", "result": 0.0235, "unit": "%"}, {"measurement": "relative induction of RFP reporter", "setting": "[27]", "result": 0.971, "unit": "%"}, {"measurement": "relative induction of RFP reporter", "setting": "[28]", "result": -0.0843, "unit": "%"}, {"measurement": "relative induction of RFP reporter", "setting": "[29]", "result": -0.376, "unit": "%"}, {"measurement": "relative induction of RFP reporter", "setting": "[30]", "result": 0.347, "unit": "%"}, {"measurement": "relative induction of RFP reporter", "setting": "[31]", "result": -0.0169, "unit": "%"}, {"measurement": "relative induction of RFP reporter", "setting": "[32]", "result": -0.0341, "unit": "%"}, {"measurement": "relative induction of RFP reporter", "setting": "[33]", "result": 0.952, "unit": "%"}, {"measurement": "relative induction of RFP reporter", "setting": "[34]", "result": 0.0212, "unit": "%"}, {"measurement": "relative induction of RFP reporter", "setting": "[35]", "result": 0.742, "unit": "%"}, {"measurement": "relative induction of RFP reporter", "setting": "[36]", "result": -0.00512, "unit": "%"}, {"measurement": "relative induction of RFP reporter", "setting": "[37]", "result": 0.875, "unit": "%"}]}
